Assay results from PubChem BioAssay (NCATS).
Inconclusive results are not listed. A call without a number means that no potency is given here. Calls of active or inactive are those of the source. The call rests on the fitted dose curve; in most records, active means well fitted curve in the direction sought with a large enough effect; inconclusive means small, poorly fitted or top-dose-only effect, or another doubt; inactive means no such curve, though single readings can be large; an effect the other way counts as inactive or inconclusive.

system: Zika virus NS2B-NS3 protease; assay: Primary screen GU AMC qHTS for Zika virus inhibitors (AID 1347154); conditions: Zika NS2B-NS3 unlinked protease, AMC fluorogenic substrate; series mostly up to 54.1 µM; further: nearly all actives have a fitted effect of over 70% in size; further: potency means the concentration at half of the fitted maximal effect
Outline: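 Fluorogenic AMC-substrate cleavage by noncovalent NS2B-NS3 protease complex (25 nM, pH 8.0 Tris buffer with Tween 20) followed for 15 minutes at room temperature (~20% conversion). Percent inhibition from ex340/em450 signal change, fitted by 4-parameter Hill equation.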

Row | SMILES | Potency
1 | C#C[C@]1(O)CC[C@H]2[C@@H]3CCC4=CC(=O)CC[C@@H]4[C@H]3CC[C@@]21CC | inactive
2 | FC(F)(F)C(F)(F)C(F)(F)C(F)(F)C(F)(F)C(F)(F)C(F)(F)C(F)(F)Br | inactive
3 | Cc1cc(-c2ccccc2)nnc1NCCN1CCOCC1 | inactive
4 | Clc1cccc(C(c2ccc3nc[nH]c3c2)n2ccnc2)c1 (stereo not drawn) | inactive
5 | O=C1[C@H](CC[C@H](O)c2ccc(F)cc2)[C@@H](c2ccc(O)cc2)N1c1ccc(F)cc1 | inactive
6 | CCCCCCCCOc1ccc(C(=O)c2ccccc2)c(O)c1 | inactive
7 | CC(=O)Nc1ccc(OCC(O)CNC(C)C)cc1 (stereo not drawn) | inactive
8 | C=C[C@H]1CN2CC[C@H]1C[C@H]2[C@H](O)c1ccnc2ccc(OC)cc12 | inactive
9 | CN(CCCN1c2ccccc2CCc2ccccc21)CC(=O)c1ccc(Cl)cc1 | inactive
10 | CCNC(=O)NCc1cccc(Cl)c1 | inactive
11 | CC(=O)OC[C@H]1O[C@@H](n2ncc(=O)[nH]c2=O)[C@H](OC(C)=O)[C@@H]1OC(C)=O | inactive
12 | C=CCN1CCc2nc(N)sc2CC1 | inactive
13 | Nc1ccc(C(=O)NCC(=O)O)cc1 | inactive
14 | CN(C)CCC[C@@]1(c2ccc(F)cc2)OCc2cc(C#N)ccc21 | inactive
15 | CCOc1ccc(NC(C)=O)cc1 | inactive
16 | CC(=O)O[C@]1(C(C)=O)CC[C@H]2[C@@H]3C=C(C)C4=CC(=O)CC[C@]4(C)[C@H]3CC[C@@]21C | inactive
17 | COc1cc(C(=O)NCc2ccc(OCCN(C)C)cc2)cc(OC)c1OC | inactive
18 | O=C(O)Cc1csc(-c2ccc(Cl)cc2)n1 | inactive
19 | O=C(O)CCc1nc2ccccc2[nH]1 | inactive
20 | O=C(Nc1ccccc1)OCC(CN1CCCCC1)OC(=O)Nc1ccccc1 (stereo not drawn) | inactive

Row | SMILES | Potency
21 | Oc1c(Cl)cc(Cl)c(Cl)c1Cc1c(O)c(Cl)cc(Cl)c1Cl | 7.94 µM (active)
22 | CCOc1ccccc1OCCN[C@H](C)Cc1ccc(OC)c(S(N)(=O)=O)c1 | inactive
23 | O=C(NCCc1c[nH]c2ccccc12)c1cccnc1 | inactive
24 | CCOc1ccccc1C(N)=O | inactive
25 | OC1C(O)C(O)C(O)C(O)C1O (stereo not drawn) | inactive
26 | C#C[C@]1(O)CC[C@H]2[C@@H]3CCC4=Cc5oncc5C[C@]4(C)[C@H]3CC[C@@]21C | inactive
27 | Cc1ccc(S(=O)(=O)NC(=O)NC2CCCC2)cc1 | inactive
28 | Cc1ncc(CO)c(C=O)c1O | 14.4 µM (active)
29 | O=C(CCCN1CC=C(n2c(=O)[nH]c3ccccc32)CC1)c1ccc(F)cc1 | inactive
30 | CC[C@]12CCCN3CCc4c(n(c5ccccc45)C(=O)C1)[C@@H]32 | inactive
31 | CC(C)NCC(O)c1ccc2ccccc2c1 (stereo not drawn) | inactive
32 | CC(=O)Nc1ccc(OC(=O)c2ccccc2OC(C)=O)cc1 | inactive
33 | O=C(Nc1ncc([N+](=O)[O-])s1)c1cccs1 | inactive
34 | CC[C@H](c1ccc(O)cc1)[C@@H](CC)c1ccc(O)cc1 | inactive
35 | Nc1ccc(S(=O)(=O)NCc2ccccc2)cc1 | inactive
36 | C[C@H]1[C@H]2CC[C@H]3[C@@H]4CC=C5C[C@@H](N(C)C)CC[C@]5(C)[C@H]4CC[C@]23CN1C | inactive
37 | COP(=O)(OC)OC(c1ccc(Cl)cc1)P(=O)(OC)OC (stereo not drawn) | inactive
38 | FC1(F)C(F)(F)C(F)(F)C2(F)C(F)(F)C(F)(F)C(F)(F)C(F)(F)C2(F)C1(F)F (stereo not drawn) | inactive
39 | O=C(CCN1CCN2CCCC2C1)N1c2ccccc2Sc2ccc(Cl)cc21 (stereo not drawn) | inactive
40 | Cc1c(-c2ccccc2)oc2c(C(=O)OCCN3CCCCC3)cccc2c1=O | inactive

system: Zika virus NS2B-NS3 protease (unlinked complex); assay: Primary screen GU Rhodamine qHTS for Zika virus inhibitors: Unlinked NS2B-NS3 protease assay (AID 1347159); conditions: Recombinant ZIKV NS2B-NS3 protease, Rhodamine110 substrate fluorescence; series mostly up to 107 µM; further: nearly all actives have a fitted effect of over 60% in size
Outline: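 Enzyme 25 nM in Tris-HCl pH 8.0 + 0.01% Tween 20; compounds up to 114 microM, 15 min RT dark; + Rhod110 substrate 1.5 microM; read t0 and 15 min; delta fluorescence → % inhibition → 4-parameter Hill fit.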

Row | SMILES | outcome
41 | C=C[C@H]1CN2CC[C@H]1C[C@H]2[C@H](O)c1ccnc2ccc(OC)cc12 | inactive
42 | O=C(CCCN1CC=C(n2c(=O)[nH]c3ccccc32)CC1)c1ccc(F)cc1 | inactive
43 | CC[C@]12CCCN3CCc4c(n(c5ccccc45)C(=O)C1)[C@@H]32 | inactive
